Experimental data published in PubChem BioAssay AID651592 (Sanford-Burnham Center for Chemical Genomics, 2012).
The source made the active and inactive calls.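 Rule for the calls: active = NF-kB reporter IC50 at most 10 µM, IL-8 IC50 within fivefold of it with bacterial filtrate but not with TNF-alpha; inactive = the rest.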

Test: inhibitors of NFkB activation in CF airway cells, SAR follow-up, KKLEB cells, panel, IL8 HTRF, NFkB-GFP (AID 651592);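 note: immortalized cystic fibrosis airway epithelial KKLEB cells with an NF-kB GFP reporter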
Conditions: PAF/TNFa-induced NFkB-GFP / IL8 HTRF, CF-PAF assay, mean of runs

With `O=C(Nc1ccc(N2CCN(C(=O)c3ccccc3Cl)CC2)cc1)c1cccnc1` the outcome was “inactive”.

For `O=C(Nc1ccc(N2CCN(C(=O)c3ccccc3Cl)CC2)cc1)c1cc(Br)cc(Br)c1`, the outcome was “inactive”.

In the case of `CCOc1ccc(NCc2cc3c(C(C)(C)C)nn(-c4ccc(Cl)cc4)c3[nH]c2=O)cc1`, the outcome was “inactive”.

For `O=C(Nc1ccc(N2CCN(C(=O)c3ccccc3Cl)CC2)cc1)c1ccccc1`, the outcome was “active”.

For `O=C(Nc1ccc(N2CCN(C(=O)c3ccccc3Cl)CC2)cc1)c1ccccn1`, the outcome was “inactive”.

With `O=C(Nc1ccc(N2CCN(C(=O)c3ccc(F)cc3)CC2)cc1)c1ccncc1` the outcome was “inactive”.

In the case of `O=C(Nc1ccc(N2CCN(C(=O)c3ccccc3)CC2)cc1)c1cccnc1`, the outcome was “inactive”.

In the case of `Cc1ccc(NCc2cc3c(C(C)(C)C)nn(-c4ccccc4)c3[nH]c2=O)cc1`, the outcome was “inactive”.

In the case of `O=C(Nc1ccc(N2CCN(C(=O)c3ccccc3)CC2)cc1)c1ccncc1`, the outcome was “inactive”.

For `O=C(Nc1ccc(N2CCN(C(=O)c3ccccc3)CC2)cc1)c1cccc(Br)c1`, the outcome was “inactive”.

With `O=C(Nc1ccc(N2CCN(C(=O)c3ccccc3Cl)CC2)cc1)c1cncc(Br)c1` the outcome was “active”.

With `O=C(Nc1ccc(N2CCN(C(=O)c3ccccc3Cl)CC2)cc1)c1ccncc1` the outcome was “inactive”.

In the case of `O=C(Nc1ccc(N2CCN(C(=O)c3ccccc3F)CC2)cc1)c1ccncc1`, the outcome was “inactive”.

For `O=C(Nc1ccc(N2CCN(C(=O)c3ccc(F)cc3)CC2)cc1)c1cc(Br)cc(Br)c1`, the outcome was “inactive”.

In the case of `O=C(Nc1ccc(N2CCN(C(=O)c3ccc(F)cc3)CC2)cc1)c1cccc(Br)c1`, the outcome was “inactive”.

For `CCOc1ccc(NCc2cc3c(-c4ccc(F)cc4)nn(-c4ccccc4)c3[nH]c2=O)cc1`, the outcome was “active”.

With `CCOc1ccc(NCc2cc3c(C)nn(-c4ccccc4)c3[nH]c2=O)cc1` the outcome was “inactive”.

In the case of `O=C(Nc1ccc(N2CCN(C(=O)c3ccc(F)cc3)CC2)cc1)c1cncc(Br)c1`, the outcome was “active”.

For `O=C(Nc1ccc(N2CCN(C(=O)c3ccccc3)CC2)cc1)c1ccccc1`, the outcome was “inactive”.

For `O=C(Nc1ccc(N2CCN(C(=O)c3ccccc3F)CC2)cc1)c1ccccn1`, the outcome was “inactive”.

With `O=C(Nc1ccc(N2CCN(C(=O)c3ccccc3)CC2)cc1)c1cncc(Br)c1` the outcome was “active”.

In the case of `O=C(Nc1ccc(N2CCN(C(=O)c3ccccc3F)CC2)cc1)c1cc(Br)cc(Br)c1`, the outcome was “inactive”.

In the case of `O=C(Nc1ccc(N2CCN(C(=O)c3ccccc3)CC2)cc1)c1cc(Br)cc(Br)c1`, the outcome was “inactive”.

With `CCOc1ccc(NCc2cc3c(-c4ccc(OC)c(OC)c4)nn(-c4ccccc4)c3[nH]c2=O)cc1` the outcome was “inactive”.

With `O=C(Nc1ccc(N2CCN(C(=O)c3ccc(F)cc3)CC2)cc1)c1cccnc1` the outcome was “inactive”.

With `O=C(Nc1ccc(N2CCN(C(=O)c3ccccc3)CC2)cc1)c1ccccn1` the outcome was “inactive”.

For `O=C(Nc1ccc(N2CCN(C(=O)c3ccc(F)cc3)CC2)cc1)c1ccccn1`, the outcome was “inactive”.

For `O=C(Nc1ccc(N2CCN(C(=O)c3ccccc3Cl)CC2)cc1)c1cccc(Br)c1`, the outcome was “inactive”.

For `O=C(Nc1ccc(N2CCN(C(=O)c3ccc(F)cc3)CC2)cc1)c1ccccc1`, the outcome was “inactive”.

With `CCOc1ccc(NCc2cc3c(C(C)(C)C)nn(-c4ccccc4)c3[nH]c2=O)cc1` the outcome was “inactive”.

For `O=C(Nc1ccc(N2CCN(C(=O)c3ccccc3F)CC2)cc1)c1cccnc1`, the outcome was “inactive”.

For `O=C(Nc1ccc(N2CCN(C(=O)c3ccccc3F)CC2)cc1)c1cccc(Br)c1`, the outcome was “inactive”.

In the case of `Cc1ccc(CNCc2cc3c(C(C)(C)C)nn(-c4ccccc4)c3[nH]c2=O)cc1`, the outcome was “inactive”.

For `O=C(Nc1ccc(N2CCN(C(=O)c3ccccc3F)CC2)cc1)c1ccccc1`, the outcome was “inactive”.
